# PubChem BioAssay
# Activity calls are given as the source filed them. Unless noted, no rule for the calls is given here.
# Assays:
# [1] = resazurin metabolic signal in HepG2 cells – cell-based, resazurin fluorescence, 24 h, PK04 Diversity Set, profiling panel (AID 1172); details: HepG2 viability, higher = more signal; also: test concentration not given here
# [2] = budding yeast growth changes without added modifier – OD600, strain BY4716, 24 h, basal condition, primary screen (AID 1173); details: S. cerevisiae BY4716 growth, OD600, 24 h; higher = more signal, called active from +8 up or from −8 down
# [3] = viability profiling in MM1S myeloma cells – cell-based, resazurin fluorescence, basal, 24 h, PK04 Diversity Set, profiling panel (AID 1174); details: higher = more signal, called active from +8 up or from −8 down;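 also: MM1S multiple myeloma cell line; test concentration not given here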
# [4] = target: Dihydroorotate dehydrogenase (quinone), mitochondrial (Plasmodium falciparum (isolate 3D7)) (UniProt Q08210); experiment: inhibition of P. falciparum DHODH – biochemical, C-terminal His tag, absorbance 600 nm, primary screen (AID 1175); details: PfDHODH enzyme, DCIP absorbance 600 nm; higher = more signal, called active from +8 up or from −8 down;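 also: recombinant parasite enzyme with a five histidine tag at its C terminus; test concentration not given here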
# [5] = inhibition of PAO1 biofilm formation – strain PAO1, LB-PBS medium, absorbance 600 nm, primary screen (AID 1176); also: test concentration not given here; details: P. aeruginosa PAO1 growth/biofilm, A600, 12 h; higher = more signal
# [6] = growth modulation of vineyard yeast isolate – strain RM11-1a, OD600, basal, 24 h, primary screen (AID 1177);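 also: cultures grown under basal conditions with no added stressor; test concentration not given here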; details: S. cerevisiae RM11-1a growth, OD600, 24 h; higher = more signal, called active from +8 up or from −8 down
# [7] = growth of efflux-deficient E. coli DRC39 – strain DRC39, OD650, 24 h, E. coli filamentation inducers, primary screen (AID 1178);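 also: growth measured as culture turbidity by optical density at 650 nm; test concentration not given here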; details: E. coli DRC39 acrAB, higher = more signal, called active from +8 up or from −8 down
# [8] = growth of efflux-deficient E. coli DRC39 – strain DRC39, OD650, 48 h, E. coli filamentation inducers, primary screen (AID 1179);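 also: screen aims at cell division blockers that make cells filament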; details: E. coli DRC39 delta-acrAB growth, higher = more signal, called active from +8 up or from −8 down
# [9] = viability profiling in RPMI8226 myeloma cells – cell-based, resazurin fluorescence, basal, 24 h, PK04 Diversity Set, profiling panel (AID 1180); details: higher = more signal;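 also: RPMI8826 multiple myeloma cell line at 5000 cells per well; test concentration not given here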
# [10] = target: E3 ubiquitin-protein ligase XIAP (Homo sapiens) (UniProt P98170); experiment: small molecules binding XIAP protein – biophysical, small-molecule microarray, fluorescence 635 nm, primary screen (AID 1181); details: higher = more signal;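 also: score merges 667 nm emission and signal to noise over triplicate slides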
# Sequence of E3 ubiquitin-protein ligase XIAP (Homo sapiens) (P98170 whole entry, looked up): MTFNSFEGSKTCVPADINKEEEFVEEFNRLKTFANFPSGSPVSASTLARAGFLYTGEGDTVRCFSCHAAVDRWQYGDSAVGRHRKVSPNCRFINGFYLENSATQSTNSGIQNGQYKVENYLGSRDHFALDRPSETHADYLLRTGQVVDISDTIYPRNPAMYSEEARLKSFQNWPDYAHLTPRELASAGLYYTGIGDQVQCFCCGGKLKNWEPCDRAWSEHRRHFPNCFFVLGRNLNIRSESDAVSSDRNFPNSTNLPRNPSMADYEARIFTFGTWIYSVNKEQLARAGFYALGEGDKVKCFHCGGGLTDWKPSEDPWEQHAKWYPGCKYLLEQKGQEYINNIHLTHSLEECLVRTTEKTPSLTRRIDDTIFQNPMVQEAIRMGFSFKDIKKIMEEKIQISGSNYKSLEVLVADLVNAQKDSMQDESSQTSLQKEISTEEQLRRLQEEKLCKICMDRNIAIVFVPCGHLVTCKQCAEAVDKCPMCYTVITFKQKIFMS
# Sequence of Dihydroorotate dehydrogenase (quinone), mitochondrial (Plasmodium falciparum (isolate 3D7)) (Q08210 whole entry, looked up): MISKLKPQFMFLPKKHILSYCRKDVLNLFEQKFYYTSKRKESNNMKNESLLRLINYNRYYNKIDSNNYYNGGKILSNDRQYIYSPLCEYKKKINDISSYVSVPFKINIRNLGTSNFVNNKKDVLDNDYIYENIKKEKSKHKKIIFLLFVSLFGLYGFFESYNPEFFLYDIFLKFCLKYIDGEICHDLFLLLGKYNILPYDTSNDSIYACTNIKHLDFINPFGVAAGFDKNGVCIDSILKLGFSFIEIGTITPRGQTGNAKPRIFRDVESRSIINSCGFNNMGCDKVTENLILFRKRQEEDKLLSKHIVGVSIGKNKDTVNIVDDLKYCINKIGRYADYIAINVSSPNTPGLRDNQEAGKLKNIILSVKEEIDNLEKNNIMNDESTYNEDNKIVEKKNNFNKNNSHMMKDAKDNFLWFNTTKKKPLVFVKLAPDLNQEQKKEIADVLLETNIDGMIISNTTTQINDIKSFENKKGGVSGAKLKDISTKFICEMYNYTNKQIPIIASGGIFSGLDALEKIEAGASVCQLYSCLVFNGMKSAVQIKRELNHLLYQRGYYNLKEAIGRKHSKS
Structure (SMILES),z-score [1],z-score [2],z-score [3],composite z-score [4],z-score [5],z-score [6],z-score [7],z-score [8],z-score [9],composite z-score [10]
CCCCCN1CC=CC23O[C@@H]4/C=C\CCCOC(=O)C4[C@H]2C(=O)N(CCCCCCO)[C@@H]3C1=O (stereo not given in full),0.239,-2.73 (inactive),0.972 (inactive),-2.25 (inactive),1.45 (inactive),-3.12 (inactive),0.758 (inactive),0.868 (inactive),1.42,0.147
COC(=O)[C@@]1(Cc2ccccc2)N=C(c2ccc(OCCCO)cc2)O[C@H]1c1ccccc1N=[N+]=[N-],-0.914,0.0975 (inactive),-2.58 (inactive),0.0308 (inactive),1.49 (inactive),1.57 (inactive),0.368 (inactive),0.752 (inactive),-2.93,0.723
CCCCC=C[C@@H](NC(=O)c1cccs1)c1ccccc1,0.327,0.822 (inactive),-0.321 (inactive),0.0375 (inactive),0.191 (inactive),1 (inactive),0.659 (inactive),0.955 (inactive),-1.95,-0.0426
C=CC(COC(C)=O)NS(=O)(=O)c1ccc(Br)cc1 (stereo not given),-0.233,-2.68 (inactive),0.364 (inactive),-0.287 (inactive),0.212 (inactive),-0.406 (inactive),-0.909 (inactive),-1.05 (inactive),0.404,-0.338
O=C1O[C@@H](c2ccccc2)[C@@H](c2ccccc2)N2[C@@H](c3ccc(OCCO)cc3)[C@]3(C(=O)Nc4ccccc43)[C@@H](C(=O)Nc3nc4ccccc4s3)[C@H]12,-0.489,0.0135 (inactive),-1.52 (inactive),-0.308 (inactive),3.18 (inactive),1.97 (inactive),-0.595 (inactive),0.29 (inactive),-1.55,0.148
COC(=O)C[C@@H]1C[C@H](C)[C@]2(O1)C(=O)N(Cc1ccccc1)c1ccc(NC(C)=O)cc12,-0.873,-1.15 (inactive),-1.19 (inactive),0.281 (inactive),-0.0582 (inactive),0.0057 (inactive),-0.768 (inactive),-1.33 (inactive),-0.888,0.123
CCOC(=O)C[C@H]1[C@H](OC(=O)c2ccccc2-c2ccccc2)[C@@H](NC(=O)Cc2ccc(OC)cc2)c2cc(OCCCO)ccc2N1C(=O)c1ccccc1,-0.532,0.728 (inactive),-0.275 (inactive),0.542 (inactive),-0.0461 (inactive),0.799 (inactive),-0.672 (inactive),-0.79 (inactive),-0.155,0.123
COc1ccc(C(=O)Nc2cccc(CN3C(=O)[C@]4(O[C@H](CC(=O)N5CCC[C@H]5CO)[C@@H]([Si](C)(C)c5ccc(OC)cc5)[C@@H]4C)c4ccccc43)c2)cc1,-1.72,-0.268 (inactive),-2.7 (inactive),-2.54 (inactive),0.0943 (inactive),0.312 (inactive),0.951 (inactive),0.441 (inactive),-4.84,-0.0998
O=C(CS)NCCCCCCNC(=O)[C@@H]1C[C@@H]2C(=O)N3CCC[C@H]3C(=O)N2[C@@H]1c1ccc(O)cc1,-0.564,0.784 (inactive),0.357 (inactive),0.586 (inactive),-0.158 (inactive),1.24 (inactive),-0.0727 (inactive),-0.313 (inactive),-0.449,0.0153
[N-]=[N+]=NCc1ccccc1C[C@]1(C(=O)O)N=C(c2ccc(OCCCO)cc2)O[C@H]1c1ccccc1,0.922,-2.17 (inactive),0.111 (inactive),0.732 (inactive),0.755 (inactive),-0.923 (inactive),-0.168 (inactive),-0.429 (inactive),0.525,-0.0482
CN1CCC(CCCO)=CC1c1ccc(CN2CCCC2)cc1 (stereo not given),0.106,-1.33 (inactive),-0.202 (inactive),-0.27 (inactive),0.661 (inactive),-0.0607 (inactive),0.0543 (inactive),0.201 (inactive),-0.304,0.194
COc1ccc(C#Cc2ccc3c(c2)[C@]2(C(=O)N3)[C@H](c3ccc(O)cc3)N3[C@H](c4ccccc4)[C@H](c4ccccc4)OC(=O)[C@H]3[C@@H]2C(=O)N2CCCCCCC2)cc1,-0.527,-1.15 (inactive),0.0901 (inactive),-1.4 (inactive),1.44 (inactive),-0.404 (inactive),-0.525 (inactive),-0.469 (inactive),0.326,0.536
